This assay in a line: NCI Yeast Anticancer Drug Screen. Data for the rad52 strain (AID 147).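 Also: 0% = growth of vehicle-treated control cultures.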 The following applies: S. cerevisiae rad52 mutant growth inhibition, hits give high values. The procedure: Growth inhibition of yeast strains with defined genetic alterations is measured as a screen for potential anti-cancer activity. Selected strains with alterations in DNA damage repair or cell cycle control were exposed to compounds and growth inhibition was measured relative to vehicle treated controls. The strain used in this assay is rad52

The panel holds about 79,000 compounds, 15% with a hit somewhere; the sample as a whole holds those more often. A number with no mark means an inactive call. Activity calls are given as the source filed them. Rule as the data show it: active = growth inhibition above about 70%; inactive = the rest.

On to `COc1ccc(N=CN(C)C)c(C)c1`, for which the growth inhibition is -24% (at 1.2 µM); -26% (at 3.7 µM); 0% (at 11.0 µM); 83% (active) (at 33.0 µM); 94% (active) (at 100.0 µM).

Consider `CN(C)CCNC(=O)c1cccc2c1Oc1c(cccc1[N+](=O)[O-])O2`, for which the growth inhibition is -20% (at 1.2 µM); -21% (at 3.7 µM); -12% (at 11.0 µM); 59% (at 33.0 µM); 93% (active) (at 100.0 µM).

As to `CN(C)CCNc1ccc2ncnc3c2c1C(=O)c1ccccc1-3`, the growth inhibition was 95% (active) (at 1.2 µM); 94% (active) (at 3.7 µM); 96% (active) (at 11.0 µM); 97% (active) (at 33.0 µM); 96% (active) (at 100.0 µM).

For `Cc1cccc(/C=N/NC(=S)N2CCCC2)n1`, the growth inhibition is -25% (at 1.2 µM); -26% (at 3.7 µM); 27% (at 11.0 µM); 94% (active) (at 33.0 µM); 96% (active) (at 100.0 µM).

As for `CCc1c[n+]([O-])c(C)cc1[N+](=O)[O-]`, the growth inhibition was 2% (at 1.2 µM); 7% (at 3.7 µM); 21% (at 11.0 µM); 57% (at 33.0 µM); 90% (active) (at 100.0 µM).

On to `O=C1c2ccccc2C(=O)N1CCCC(=O)n1cc(F)c(=O)[nH]c1=O`, for which the growth inhibition was -31% (at 1.2 µM); -33% (at 3.7 µM); 0% (at 11.0 µM); 29% (at 33.0 µM); 8% (at 100.0 µM).

In the case of `COc1cc(/C=C2\NC(=O)N(/C=C3\C(=O)Oc4ccccc4C3=O)C2=O)ccc1O`, the growth inhibition was -3% (at 1.2 µM); 1% (at 3.7 µM); 16% (at 11.0 µM); 79% (active) (at 33.0 µM); 96% (active) (at 100.0 µM).

For `O=C(/C=C\c1cccc(C(F)(F)F)c1)c1ccccc1`, the growth inhibition was -3% (at 1.2 µM); -2% (at 3.7 µM); -1% (at 11.0 µM); -3% (at 33.0 µM); -3% (at 100.0 µM).
